Data on 40 molecules can be found in PubChem BioAssay (NCI).

The panel holds about 83,000 compounds, 20% with a hit somewhere; the sample as a whole holds those more often.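 How to read the values: 0–100, growth inhibition (40 = 60% inhibited); 0, no net growth; -100 to 0, cell death (-40 = 40% of starting cells died; -100 = all dead).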 A number with no mark means an inactive call. The source made the active and inactive calls.

In the test the test system is NCI-H522 lung. In words: NCI-60 one-dose screen, 48 h (100 = growth as untreated, 0 = no growth, -100 = all killed). The following applies: 10 µM unless noted. The procedure:
Growth inhibition of the NCI-H522 human Non-Small Cell Lung tumor cell line is measured as a screen for anti-cancer activity. Cells are grown in 96 well plates and exposed to the test compound for 48 hours. Compounds are tested at a single concentration, which is 10^-5 M for most compounds. The reported endpoint is percent growth (GI% or GIPRCNT), where numbers from 0 - 100% represent growth inhibition, and numbers from -100% - 0 represent cell death. For example, a value of 40 represents 60% growth inhibition. A value of 0 means no net growth occurred over the course of the experiment. A value of -40 indicates 40% of cells at the beginning of the experiment died by the end of the experiment. A value of -100 means all cells are dead at the end of the experiment.
NCI-60 Human Tumor Cell Lines Screen was performed using the standard one-dose NCI protocol, which is described in more detail at https://dtp.cancer.gov/discovery_development/nci-60/default.htm.
Compounds with GIPRCNT values below 10 were considered active. Activity score was based on GIPRCNT using the following formula: […]
Score is 0 for GIPRCNT values of 100 or above, 50 for GIPRCNT values of 0, and 100 for GIPRCNT values of -100.
As for `O=C1/C(=C/c2ccc([N+](=O)[O-])o2)Oc2ccc(Cl)cc21`, the growth was -84.4% (active).

Take `O=[N+]([O-])c1ccc(Oc2cccc(C(F)(F)F)c2)c([N+](=O)[O-])c1`: the growth is -16% (active).

Take `Cc1nc2c(O)cccc2cc1CO`: the growth was 107%.

Turning to `CCCCC1Nc2nc(SC)n(C)c(=O)c2CN(Cc2ccccc2)C1=O` (stereo not given), the growth is 76%.

On to `Cc1ccccc1-c1cc(Cc2ccccc2O)c(=O)[nH]n1`, for which the growth was 93.3%.

For `CCCCOc1ccc(C(C)(C)c2ccc(OCCCC)cc2)cc1`, the growth was 92.3%.

`COc1ccc2c(c1)C(=O)/C(=C/c1cccc(OCC(=O)c3ccccc3)c1)CC2`: the growth was 64.7%.

Turning to `COc1ccccc1[C@H]1c2[nH]c3ccccc3c2C[C@H]2C(=O)N(CCCCCCC(=O)NO)CC(=O)N12`, the growth was 10.5%.

With `CCN1C(=O)c2ccc3c4c(ccc(c24)C1=O)C(=O)N(CCCNCc1ccccc1OC)C3=O`, the growth is -87.1% (active).

In the case of `CC12CCC3C(CCC4CC(=O)/C(=C\O)CC43C)C1CCC(=O)O2` (stereo not given), the growth was 108%.

Take `Oc1ccc(-c2nn(-c3ccccc3)cc2-c2nc3ccccc3s2)cc1`: the growth is 101%.

Consider `COc1ccc(/C=C(\C#N)c2ccccc2)cc1`, for which the growth is 90.1%.

As to `Cc1c(C(N)=O)sc2c1C(=O)N(Cc1ccccc1)C1=NN=C(c3ccc(Cl)cc3)CN12`, the growth was 67.1%.

In the case of `CCCCCCC/C(=N\N=C(N)N)c1ccc(O)cc1`, the growth was 47.7%.

For `N#Cc1c2ccccc2c2n1-c1ccccc1OC(c1ccccc1)C2=O` (stereo not given), the growth is -43.7% (active).

With `CC(C)(C)c1cc(O)c(O)c(C(C)(C)C)c1`, the growth was 0.232% (active).

`Cc1cc(CC(=O)O)n(C)c1C(=O)c1ccc(Cl)cc1`: the growth is 101%.

As to `CSc1ccc2c(c1)N(CCC1CCCCN1C)c1ccccc1S2` (stereo not given), the growth is 56.3%.

`COc1cc(-c2cc(C(=O)Nc3nc4ccccc4s3)nc3cc(-c4ccccc4)nn23)cc(OC)c1OC`: the growth was 18.8%.

For the molecule `OCCOc1c(Cl)cc(Cl)cc1Cl`, the growth was 108%.

Consider `COC(=O)[C@]1(CCSC)N[C@H](c2cn(-c3ccccc3)nc2C)[C@@H]2C(=O)N(c3ccc(C)cc3)C(=O)[C@@H]21`, for which the growth is 89.6%.

Regarding `NC(=O)SCC(=O)Nc1ccccc1-c1ccccc1`, the growth was 50.1%.

Take `O=C1NC(=O)/C(=C\c2ccccc2)C2=C1CCCC2`: the growth was -87.4% (active).

On to `CCC(CC)NCCCCCNc1cc(OC)cc2cccnc12`, for which the growth was 97.7%.

`C=CCCCCCCCCC(=O)[O][Sn]([CH2]CCC)([CH2]CCC)[CH2]CCC`: the growth is -53% (active).

Take `C[C@]12CC[C@@H]3c4ccc(O)c([N+](=O)[O-])c4CC[C@H]3[C@@H]1CC[C@@H]2NS(=O)(=O)c1cccc(Br)c1`: the growth is -50.4% (active).

Turning to `CN1C(=O)C(=Cc2cn(Cc3ccccc3)c3ccc(Br)cc23)C(=O)N(C)C1=O`, the growth is 94.4%.

Consider `Oc1ccccc1C=Nc1ccccc1N=Cc1ccccc1O.[Cu+2]`, for which the growth is 14.9%.

Turning to `O=C1OCCCCCCCCCC#Cc2ccccc21`, the growth was 71.2%.

Turning to `O=c1ccn(C2CCCO2)c(=O)[nH]1` (stereo not given), the growth was 98.5%.

Consider `COc1ccc(COC(C)=O)cc1`, for which the growth was 118%.

`CC[N+](C)(CC)CCCC(C)Nc1ccnc2cc(Cl)ccc12` (stereo not given): the growth was 108%.

As for `CCN(CC)CCOc1ccc(C2=C(c3ccccc3)CCc3cc(OC)ccc32)cc1`, the growth is -25.3% (active).

Take `Cc1cc(NC(=O)c2ccc(N)cc2)ccc1N=Nc1ccc2c(O)c(N=Nc3ccc(Cl)c(S(=O)(=O)O)c3)c(S(=O)(=O)O)cc2c1`: the growth is 78.6%.

Regarding `COc1ccc(-c2nn(-c3cccc(Cl)c3)cc2C2CC(c3ccccc3)=NN2C(C)=O)cc1` (stereo not given), the growth is 60.9%.

Take `C/C(=C\CCc1ccsc1)CC/C=C(\C)CCCN1CCC(CO)CC1`: the growth was 27.7%.

`Nc1nc(Cl)c2[nH]cnc2n1`: the growth was 96.2%.

Take `Cc1cc(O)c2c(c1)C[C@H]1[C@@H]3CC[C@H]4CC(=O)CC[C@]4(C)[C@H]3CC(=O)[C@]21C`: the growth was 73.9%.

On to `Nc1ncc(-c2cnn(C3CCNCC3)c2)cc1-c1nc2cc(Cl)ccc2o1`, for which the growth was -87.6% (active).

`CCC(C)CC(C)C(=O)c1c(O)ccn(OC)c1=O` (stereo not given): the growth is 90.9%.
